# Where “and” joins values, the source holds several entries; their conditions need not be identical. Identical values can stand only once. This is part of a sample that, as a whole, favours compounds with a hit. Of some 83,000 tested, about 20% had one in any assay.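 Single-dose data. Exposure time 48 hours. Values below 10 considered active.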 Values without a mark were called inactive. Calls of active or inactive are those of the source.
# Key:
# Test in all cases: NCI-60 one-dose screen, 48 h (100 = growth as untreated, 0 = no growth, -100 = all killed)
# Details in all cases: 10 µM unless noted
# SK-MEL-2 melanoma = test system: SK-MEL-2 melanoma
# EKVX NSCLC = test system: EKVX NSCLC
# SN12C renal = test system: SN12C renal
# UO-31 renal = test system: UO-31 renal
# TK-10 renal = test system: TK-10 renal
# ACHN renal = test system: ACHN renal
# CAKI-1 renal = test system: CAKI-1 renal
# A498 renal = test system: A498 renal
# CCRF-CEM leukemia = test system: CCRF-CEM leukemia
# MOLT-4 leukemia = test system: MOLT-4 leukemia
# SR leukemia = test system: SR leukemia
# RPMI-8226 leukemia = test system: RPMI-8226 leukemia
# OVCAR-8 ovarian = test system: OVCAR-8 ovarian
# OVCAR-5 ovarian = test system: OVCAR-5 ovarian
# OVCAR-4 ovarian = test system: OVCAR-4 ovarian
# SK-OV-3 ovarian = test system: SK-OV-3 ovarian
# OVCAR-3 ovarian = test system: OVCAR-3 ovarian
# HS 578T breast = test system: HS 578T breast
# NCI/ADR-RES ovarian = test system: NCI/ADR-RES ovarian
# IGROV1 ovarian = test system: IGROV1 ovarian
SMILES,growth (SK-MEL-2 melanoma),growth (EKVX NSCLC),growth (SN12C renal),growth (UO-31 renal),growth (TK-10 renal),growth (ACHN renal),growth (CAKI-1 renal),growth (A498 renal),growth (CCRF-CEM leukemia),growth (MOLT-4 leukemia),growth (SR leukemia),growth (RPMI-8226 leukemia),growth (OVCAR-8 ovarian),growth (OVCAR-5 ovarian),growth (OVCAR-4 ovarian),growth (SK-OV-3 ovarian),growth (OVCAR-3 ovarian),growth (HS 578T breast),growth (NCI/ADR-RES ovarian),growth (IGROV1 ovarian)
CCN(CC)CCC(CNc1ccnc2cc(Cl)ccc12)c1ccc(OC)cc1 (stereo not drawn),101% and 61.7%,69.6% and 85.6%,71.4% and 60.8%,-5.93% (active) and -3.07% (active),58.5% and 46.3%,37.5% and 33.3%,55.6% and 21.6%,38.2% and 28.7%,63.4% and 45.8%,52.3% and 52.5%,-26% (active) and -16.4% (active),60.1% and 39%,63.6% and 46%,76.1% and 89.4%,29.8% and 47.4%,92.7% and 78.5%,84.3% and 80.9%,74%,76.7% and 72.8%,–
COc1cc2nc(N3CCN(C(=O)C4COc5ccccc5O4)CC3)nc(N)c2cc1OC (stereo not drawn),112% and 93.8%,97.5%,88.1% and 83% and 99.7%,94.5% and 98.7% and 85%,86.4% and 88.4%,121% and 92.4% and 98.8%,103% and 82.2% and 87.4%,105% and 94.2% and 101%,74.9% and 89.6% and 97.8%,91.1% and 66.1% and 94.4%,70.4% and 83.6%,100% and 86.9% and 102%,91.7% and 94.7% and 101%,127% and 112% and 96.7%,92.4% and 93.2% and 98.9%,114% and 103% and 105%,107% and 109% and 103%,93.7% and 118%,93.9% and 97.6% and 110%,–
CCCCCCCCCCCCCCCCOc1ccc(C)cc1,115%,99.7%,104%,81.5%,109%,104%,105%,92.3%,127%,103%,97.9%,118%,106%,99.9%,99.8%,108%,108%,–,103%,127%
O=c1c2ccccc2nc2n1Cc1nc3ccccc3c(=O)n1C2,103% and 119%,90.9% and 104%,96.9% and 102%,81.2% and 92.6%,107% and 102%,95.6% and 102%,93.5%,93.9% and 103%,96.2% and 112%,99.4% and 30.7%,85.9%,93% and 102%,112% and 110%,101% and 102%,95.2% and 108%,112% and 110%,92.6% and 112%,91.7% and 114%,102% and 105%,88% and 106%
Cc1cc(=O)[nH]c(O)c1C#N,108%,99.6% and 99.9%,102% and 93.7%,87.3% and 105%,103% and 92.9%,101% and 95.7%,90.3% and 60.5%,114% and 111%,113% and 90.3%,106% and 101%,94.8% and 122%,119% and 332%,105% and 101%,93.7% and 90%,99.8% and 104%,–,112%,120% and 109%,106% and 105%,100%
c1ccc(N(c2ccccc2)c2ccccc2)cc1,99.8%,101%,106%,86.8%,98.9%,103%,90.3%,117%,98%,95.4%,79.3%,100%,97.5%,104%,114%,–,112%,110%,105%,104%
CC(C)(O)Cn1cc(-c2ccc3nc(OC4CC4)ccc3c2)c2c(N)ncnc21,87.8%,85.8% and 49.3%,87.9% and 38.6%,63.7% and 19.2%,74.2% and 55.3%,86.2% and 43.1%,80.9% and 70.1%,64.9% and 21%,67.2% and 38%,56.6% and 17.4%,49.9% and 21%,55.3% and 39.9%,90.2% and 63.6%,84.7% and 48.4%,96.3% and 63.1%,–,109% and 69.8%,71.1% and 31.9%,94.9% and 67.1%,74% and 42.2%
O=C(N/N=C/c1ccccc1)N/N=C/c1ccccc1,123% and 119%,104% and 101%,103% and 114%,92.4% and 102%,119% and 110%,109% and 111%,92.2% and 114%,61.3%,98.6% and 102%,91.8% and 113%,93.8% and 106%,104% and 100%,103% and 107%,109% and 105%,115%,106% and 111%,120%,118% and 91.7%,114% and 106%,–
CC(=O)Nc1cccc2c1CCCC2,82.6% and 75%,96.6% and 94.7%,103% and 100%,88.2% and 91%,85.6% and 83.7%,102% and 110%,95.1%,97.8% and 121%,82.6% and 100%,104% and 102%,104% and 109%,88.8% and 99%,86.5% and 104%,98.8% and 105%,106% and 107%,89% and 92.3%,107% and 108%,92.8% and 110%,97.6% and 96.9%,119% and 96.2%

# Reference: PubChem BioAssay (NCI)
